Where “and” joins values, the source holds several entries; their conditions need not be identical. Equal entries are not always repeated. Inconclusive results are not listed. Calls of active or inactive are those of the source. Unless noted, calls follow the shape of the dose curve; as a rule, active = well fitted curve in the direction sought with a large enough effect in the repeat runs; inconclusive = weak or mixed curves; inactive = no such curve, though single readings can be large; an effect the other way counts as inactive or inconclusive.
Experiments:
[1] = qHTS assay to identify small molecule agonists of the androgen receptor (AR) signaling pathway in the presence of an antagonist - cell viability counter screen (AID 1259379); also: nearly all actives have a fitted effect of over 25% in size; also: potency is read from the fitted curve at half-maximal effect
In short: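 Fluorescence from CellTiter-Fluor, added after 15 hr and read 1 hr later, gave cell viability. Cells were MDA-kb2 exposed to compounds (15 concentrations) in the presence of 3.0uM nilutamide at 37C, 0% CO2.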

[2] = qHTS assay to identify small molecule agonists of the estrogen receptor beta (ER-beta) signaling pathway - cell viability counter screen (AID 1259380); also: nearly all actives have a fitted effect of over 30% in size; also: potency is read from the fitted curve at half-maximal effect
In short: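 Same-well viability counter screen. Cells: ER-beta-UAS-bla HEK293T, plated 6 hr before compound, in 2% charcoal-stripped FBS. Compound exposure 16 hr, 37C; viability by CellTiter-Glo luminescence after 30 min at room temperature.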

[3] = target: Androgen receptor (Homo sapiens) (UniProt P10275); assay: qHTS assay to identify small molecule agonists of the androgen receptor (AR) signaling pathway in the presence of an antagonist (AID 1259381; calls by dose curve; also: nearly all actives have a fitted effect of over 15% in size; also: potency is read from the fitted curve at half-maximal effect)
In short: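 Cells are MDA-kb2 (human breast carcinoma, MMTV-luc, AR/GR responsive). Nilutamide is present at 3.0uM final throughout; compounds are added at 15 concentrations and incubated 16hr at 37C before ONE-Glo luminescence detection.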

[4] = qHTS assay to identify small molecule antagonists of the estrogen receptor beta (ER-beta) signaling pathway - cell viability counter screen (AID 1259382); also: nearly all actives have a fitted effect of over 55% in size; also: potency is read from the fitted curve at half-maximal effect
In short: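 Following a 6 hr plating period, HEK293T cells carrying a UAS-driven beta-lactamase reporter under ER-beta control received compounds and 1nM E2 (final). After 16 hr at 37C and 2 hr substrate loading, CellTiter-Glo luminescence indicated viability.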

[5] = target: Estrogen receptor (Homo sapiens) (UniProt P03372); assay: qHTS assay to identify small molecule agonists of the estrogen receptor alpha (ER-alpha) signaling pathway in the presence of an antagonist (AID 1259383; calls by dose curve; also: top concentration of the series differs between compounds; nearly all actives have a fitted effect of over 15% in size)
In short: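 Cells are hormone-deprived for 5 days (charcoal-stripped FBS, no phenol red), plated for 24hr, spiked with 10.0nM ICI-182,780, then dosed at 15 concentrations. After 22hr at 37C, ONE-Glo luminescence reports ERE-luciferase activity.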

[6] = qHTS assay to identify small molecule agonists or antagonists of the thyroid stimulating hormone receptor (TSHR) signaling pathway - wild type cell line counter screen (AID 1259384; calls by dose curve)
In short: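 Counter screen in untransfected Hek293: compounds (15-point titration, triplicate) plus phosphodiesterase inhibitor Ro20-1724 added after 18 h plating; 30 min RT. Intracellular cAMP via competitive d2/cryptate immunoassay, 1 h incubation.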

[7] = target: Thyrotropin receptor (Homo sapiens) (UniProt P16473); assay: qHTS assay to identify small molecule antagonists of the thyroid stimulating hormone receptor (TSHR) signaling pathway (AID 1259385; calls by dose curve; also: nearly all actives have a fitted effect of over 20% in size)
In short: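 Antagonist mode: compound-treated TSHR-expressing HEK293 cells were stimulated with 1.5 ng/mL TSH (final) in presence of Ro20-1724 for 30 min at RT. HTRF cAMP detection after 1 h; each compound tested at 15 concentrations, triplicate.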

[8] = qHTS assay to identify small molecule agonists of the estrogen receptor alpha (ER-alpha) signaling pathway in the presence of an antagonist - cell viability counter screen (AID 1259386);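 also: cells exposed to compounds for 22 h at 37 °C before the viability read; nearly all actives have a fitted effect of over 30% in size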; also: potency is read from the fitted curve at half-maximal effect
In short: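 Cells are starved of estrogens for 5 days in charcoal-stripped serum, seeded for 24hr and co-treated with ICI-182,780 (10.0nM final) and test compounds. After 22hr at 37C, viability is read as CellTiter-Fluor fluorescence.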

[9] = target: Progesterone receptor (Homo sapiens) (UniProt P06401); assay: qHTS assay to identify small molecule agonists of the progesterone receptor (PR) signaling pathway (AID 1346784; calls by dose curve; also: nearly all actives have a fitted effect of over 30% in size)
In short: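 Seed PR-UAS-bla HEK 293T cells (2% charcoal-stripped FBS), incubate 6 hr at 37C; add compounds in DMSO, 16 hr at 37C; add LiveBLAzer B/G substrate, 2 hr RT; read fluorescence intensity.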

[10] = target: Progesterone receptor (Homo sapiens) (UniProt P06401); assay: qHTS assay to identify small molecule antagonists of the progesterone receptor (PR) signaling pathway (AID 1346795; active = well fitted inhibition curve with a large enough effect in the signal ratio in the repeat runs, not every such curve was filed as active; the % refers to the signal ratio; also: potency is read from the fitted curve at half-maximal effect)
In short: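 Screening used a GripTite HEK293T line with PR-responsive UAS-beta-lactamase. Cells were challenged with compound in the presence of 1 nM R5020 final for 16 hr at 37C; B/G FRET substrate, 2 hr room temperature, fluorescence.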

[11] = qHTS assay to identify small molecule antagonists of the progesterone receptor (PR) signaling pathway - cell viability counter screen (AID 1346798); also: nearly all actives have a fitted effect of over 50% in size; also: potency is read from the fitted curve at half-maximal effect
In short: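 Measures cytotoxicity in parallel with the PR antagonist reporter read: HEK293T PR-UAS-bla cells get compound and R5020 for 16 hr, and remaining viable cells are quantified by CellTiter-Glo luminescence.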

[12] = qHTS assay to identify small molecule agonists of the progesterone receptor (PR) signaling pathway - cell viability counter screen (AID 1346799; calls by dose curve; also: nearly all actives have a fitted effect of over 45% in size; also: potency is read from the fitted curve at half-maximal effect)
In short: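 Using the same plates as the PR reporter screen, HEK293T PR-UAS-bla cells received compounds for 16 hr at 37C and were then lysed with CellTiter-Glo; luminescence was read 30 min later at room temperature.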

[13] = qHTS assay to identify small molecule antagonists of the TGF-beta/Smad signaling pathway - cell viability counter screen (AID 1346824); also: nearly all actives have a fitted effect of over 50% in size; also: potency is read from the fitted curve at half-maximal effect
In short: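 Cytotoxicity counter-screen run in the same wells as the beta-lactamase Smad reporter read: CellTiter-Glo luminescence after 30 min at room temperature. HEK 293T SBE-bla cells had 5 hr compound exposure at 37 C with TGF-beta1 (0.25 ng/mL stock).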

[14] = qHTS assay to identify small molecule agonists of the TGF-beta/Smad signaling pathway - cell viability counter screen (AID 1346829); also: nearly all actives have a fitted effect of over 45% in size; also: potency is read from the fitted curve at half-maximal effect
In short: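 Luminescence from CellTiter-Glo, read after a 30 min room-temperature incubation, gives cell viability of SBE-bla HEK 293T cells treated 5 hr with compounds at 37 C.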

[15] = qHTS assay to identify small molecule agonists of the TGF-beta/Smad signaling pathway (AID 1346859; active = well fitted activation curve with a large enough effect in the signal ratio in the repeat runs, not every such curve was filed as active; the % refers to the signal ratio; also: series mostly up to about 77 µM)
In short: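 Beta-lactamase reporter activity downstream of Smad binding elements was measured in stably transfected HEK 293T cells; compounds were incubated for 5 hr, substrate for 2 hr at room temperature.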

[16] = target: Thyrotropin-releasing hormone receptor (Homo sapiens) (UniProt P34981); assay: qHTS assay to identify small molecule antagonists of the thyrotropin-releasing hormone receptor (TRHR) signaling pathway (AID 1346877; active = well fitted inhibition curve with a large enough effect in the repeat runs, not every such curve was filed as active; also: series mostly up to about 51 µM)
In short: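 Cells (TRHR-HEK293) are plated and kept 18 h at 37 °C/5% CO2. A calcium-sensitive dye is added for 2 h, compound follows for 5 min at room temperature, and TRH is then given at 1 nM final.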

[17] = target: Thyrotropin-releasing hormone receptor (Homo sapiens) (UniProt P34981); assay: qHTS assay to identify small molecule agonists of the thyrotropin-releasing hormone receptor (TRHR) signaling pathway (AID 1346891; calls by dose curve;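 also: HEK293 cells expressing TRHR with calcium dye readout; series mostly up to about 58 µM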)
In short: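 Overnight-plated (18 h, 37 °C, 5% CO2) TRHR-Hek293 cells; 2 h calcium dye at 37 °C; compound in DMSO; 3-min kinetic fluorescence read.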

[18] = Human pregnane X receptor (PXR) small molecule agonists, qHTS cell viability counter screen (AID 1346977); also: nearly all actives have a fitted effect of over 50% in size; also: potency is read from the fitted curve at half-maximal effect
In short: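 After a 5hr pre-incubation, PXR-Luc HepG2 cells received compounds plus positive control in DMSO and were kept 24hr at 37C. Cell viability was quantified by fluorescence from CellTiter-Fluor added for the final hour.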

[19] = target: Estrogen receptor beta (Homo sapiens) (UniProt Q92731); assay: qHTS assay to identify small molecule antagonists of the estrogen receptor beta (ER-beta) signaling pathway (AID 1259378; active = well fitted inhibition curve with a large enough effect in the signal ratio in the repeat runs, not every such curve was filed as active; the % refers to the signal ratio; also: potency is read from the fitted curve at half-maximal effect)
In short: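 Antagonist mode: compounds added to beta-lactamase reporter HEK293T ER-beta-UAS cells stimulated with E2 (1nM final), 16 hr at 37C. LiveBLAzer B/G FRET substrate, 2 hours room temperature, fluorescence read-out.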

Measured: Potency

Thyrotropin-releasing hormone receptor (Homo sapiens), sequence (P34981 whole entry, looked up): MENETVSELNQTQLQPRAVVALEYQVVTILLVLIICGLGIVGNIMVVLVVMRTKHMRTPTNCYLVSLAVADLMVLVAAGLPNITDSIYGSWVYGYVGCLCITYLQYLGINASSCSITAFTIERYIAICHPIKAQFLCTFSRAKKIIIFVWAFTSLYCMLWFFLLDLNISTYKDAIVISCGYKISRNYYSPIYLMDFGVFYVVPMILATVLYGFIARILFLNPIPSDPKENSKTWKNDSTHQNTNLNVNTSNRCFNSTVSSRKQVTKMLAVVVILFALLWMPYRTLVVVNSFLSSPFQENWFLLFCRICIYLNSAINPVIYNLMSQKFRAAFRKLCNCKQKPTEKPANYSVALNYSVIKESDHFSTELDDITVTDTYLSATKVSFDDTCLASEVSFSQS
Progesterone receptor (Homo sapiens), sequence (P06401 whole entry, looked up): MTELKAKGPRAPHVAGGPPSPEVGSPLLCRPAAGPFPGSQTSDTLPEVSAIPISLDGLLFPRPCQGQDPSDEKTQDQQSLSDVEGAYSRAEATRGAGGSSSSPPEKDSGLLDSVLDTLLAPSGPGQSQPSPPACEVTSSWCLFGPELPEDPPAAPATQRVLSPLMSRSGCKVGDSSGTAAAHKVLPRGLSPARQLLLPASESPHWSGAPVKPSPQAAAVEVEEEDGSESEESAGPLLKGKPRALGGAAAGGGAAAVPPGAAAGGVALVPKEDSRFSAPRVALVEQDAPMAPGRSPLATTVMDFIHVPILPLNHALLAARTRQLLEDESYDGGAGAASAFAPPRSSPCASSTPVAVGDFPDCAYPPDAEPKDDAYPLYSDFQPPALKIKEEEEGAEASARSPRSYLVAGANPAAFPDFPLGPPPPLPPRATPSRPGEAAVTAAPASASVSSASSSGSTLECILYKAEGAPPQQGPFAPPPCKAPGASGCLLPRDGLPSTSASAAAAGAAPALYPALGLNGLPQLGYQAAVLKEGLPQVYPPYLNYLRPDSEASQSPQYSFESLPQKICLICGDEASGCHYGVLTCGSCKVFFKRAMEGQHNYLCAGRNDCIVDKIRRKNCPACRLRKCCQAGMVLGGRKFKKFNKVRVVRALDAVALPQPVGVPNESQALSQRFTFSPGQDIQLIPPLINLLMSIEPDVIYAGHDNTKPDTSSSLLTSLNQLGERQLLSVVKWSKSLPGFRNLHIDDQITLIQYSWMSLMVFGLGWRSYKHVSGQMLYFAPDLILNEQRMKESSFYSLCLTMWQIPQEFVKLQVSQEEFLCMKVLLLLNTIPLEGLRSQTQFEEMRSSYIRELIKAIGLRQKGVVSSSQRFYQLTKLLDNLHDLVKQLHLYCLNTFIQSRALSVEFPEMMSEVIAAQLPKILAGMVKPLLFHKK
Androgen receptor (Homo sapiens), sequence (P10275 whole entry, looked up): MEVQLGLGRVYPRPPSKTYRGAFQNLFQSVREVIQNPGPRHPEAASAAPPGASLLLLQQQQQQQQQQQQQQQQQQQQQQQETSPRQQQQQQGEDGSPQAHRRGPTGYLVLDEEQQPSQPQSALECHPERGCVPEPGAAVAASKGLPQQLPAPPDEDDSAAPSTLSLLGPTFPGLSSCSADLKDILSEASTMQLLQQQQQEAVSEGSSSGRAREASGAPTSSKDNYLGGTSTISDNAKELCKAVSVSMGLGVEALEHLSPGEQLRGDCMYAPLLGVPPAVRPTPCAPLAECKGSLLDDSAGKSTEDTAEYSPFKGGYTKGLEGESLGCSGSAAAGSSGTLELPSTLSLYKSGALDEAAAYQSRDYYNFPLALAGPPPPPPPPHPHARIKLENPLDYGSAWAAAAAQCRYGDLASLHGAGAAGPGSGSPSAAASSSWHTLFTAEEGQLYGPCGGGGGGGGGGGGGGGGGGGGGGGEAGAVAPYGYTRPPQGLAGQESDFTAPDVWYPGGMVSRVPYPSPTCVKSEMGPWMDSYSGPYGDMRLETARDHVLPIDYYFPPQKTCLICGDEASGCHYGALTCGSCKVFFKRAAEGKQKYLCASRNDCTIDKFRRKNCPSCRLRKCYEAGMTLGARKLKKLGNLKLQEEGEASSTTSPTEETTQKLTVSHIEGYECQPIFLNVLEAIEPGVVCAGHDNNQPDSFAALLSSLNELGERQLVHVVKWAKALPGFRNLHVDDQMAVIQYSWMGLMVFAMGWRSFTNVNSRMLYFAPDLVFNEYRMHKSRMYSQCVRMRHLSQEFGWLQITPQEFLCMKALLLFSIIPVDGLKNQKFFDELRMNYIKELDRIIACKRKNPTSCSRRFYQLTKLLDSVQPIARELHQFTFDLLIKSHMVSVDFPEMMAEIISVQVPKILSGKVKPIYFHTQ
Estrogen receptor (Homo sapiens), sequence (P03372 whole entry, looked up): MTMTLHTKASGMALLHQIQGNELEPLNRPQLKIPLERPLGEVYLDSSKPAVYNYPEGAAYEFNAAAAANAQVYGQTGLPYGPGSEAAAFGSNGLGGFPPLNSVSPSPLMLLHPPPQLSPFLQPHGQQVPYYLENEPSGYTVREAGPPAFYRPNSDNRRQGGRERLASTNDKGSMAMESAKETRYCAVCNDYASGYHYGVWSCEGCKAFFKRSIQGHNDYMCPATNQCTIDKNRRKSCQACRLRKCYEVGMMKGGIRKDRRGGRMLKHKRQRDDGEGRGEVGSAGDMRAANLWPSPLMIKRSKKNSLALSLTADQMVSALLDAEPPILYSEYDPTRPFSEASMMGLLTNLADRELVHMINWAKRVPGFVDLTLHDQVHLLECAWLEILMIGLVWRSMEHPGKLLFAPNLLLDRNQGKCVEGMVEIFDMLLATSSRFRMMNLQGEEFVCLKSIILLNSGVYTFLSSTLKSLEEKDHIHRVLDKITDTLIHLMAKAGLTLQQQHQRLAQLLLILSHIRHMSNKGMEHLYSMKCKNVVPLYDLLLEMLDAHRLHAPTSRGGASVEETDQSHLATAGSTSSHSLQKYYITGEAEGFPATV
Estrogen receptor beta (Homo sapiens), sequence (Q92731 whole entry, looked up): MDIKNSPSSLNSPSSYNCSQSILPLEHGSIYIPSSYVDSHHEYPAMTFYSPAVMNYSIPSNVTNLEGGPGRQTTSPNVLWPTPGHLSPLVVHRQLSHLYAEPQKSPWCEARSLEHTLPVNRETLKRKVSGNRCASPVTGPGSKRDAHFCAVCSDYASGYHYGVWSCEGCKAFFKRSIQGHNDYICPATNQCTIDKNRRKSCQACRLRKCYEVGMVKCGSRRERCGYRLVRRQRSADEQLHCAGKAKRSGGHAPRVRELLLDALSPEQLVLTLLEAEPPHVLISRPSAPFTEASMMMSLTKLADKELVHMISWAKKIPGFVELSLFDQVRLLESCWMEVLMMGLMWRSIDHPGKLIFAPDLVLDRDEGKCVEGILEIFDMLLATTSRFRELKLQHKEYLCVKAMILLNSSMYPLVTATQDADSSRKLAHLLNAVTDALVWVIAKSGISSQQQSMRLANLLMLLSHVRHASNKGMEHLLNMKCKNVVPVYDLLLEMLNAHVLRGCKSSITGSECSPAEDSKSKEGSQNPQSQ
Thyrotropin receptor (Homo sapiens), sequence (P16473 whole entry, looked up): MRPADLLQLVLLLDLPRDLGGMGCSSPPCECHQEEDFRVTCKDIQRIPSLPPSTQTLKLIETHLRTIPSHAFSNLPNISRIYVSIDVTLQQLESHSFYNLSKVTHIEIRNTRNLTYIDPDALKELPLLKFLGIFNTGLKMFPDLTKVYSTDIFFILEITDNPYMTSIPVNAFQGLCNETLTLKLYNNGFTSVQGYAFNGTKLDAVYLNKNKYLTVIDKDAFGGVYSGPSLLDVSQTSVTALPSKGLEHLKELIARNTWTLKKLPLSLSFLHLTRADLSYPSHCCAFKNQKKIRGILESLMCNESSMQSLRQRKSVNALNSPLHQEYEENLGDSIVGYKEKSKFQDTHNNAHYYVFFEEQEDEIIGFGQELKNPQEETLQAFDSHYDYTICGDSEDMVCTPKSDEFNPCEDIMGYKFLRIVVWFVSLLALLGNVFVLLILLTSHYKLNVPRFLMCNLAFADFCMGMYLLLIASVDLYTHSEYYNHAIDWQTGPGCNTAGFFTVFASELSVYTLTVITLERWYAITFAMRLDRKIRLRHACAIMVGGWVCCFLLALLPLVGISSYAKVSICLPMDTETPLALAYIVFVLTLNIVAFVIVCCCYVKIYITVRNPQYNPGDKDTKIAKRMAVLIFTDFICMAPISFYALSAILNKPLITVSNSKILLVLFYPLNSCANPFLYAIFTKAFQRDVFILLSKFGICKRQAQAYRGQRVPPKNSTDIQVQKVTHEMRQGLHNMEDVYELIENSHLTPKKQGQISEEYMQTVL

CN(CCCC(=O)c1cccnc1)N=O
inactive: [1] | [2] | [3] | [4] | [5] | [6] | [7] | [8] | [9] | [10] | [11] | [12] | [13] | [14] | [15] | [16] | [17] | [18]

CCOc1cc(C(C)(C)C)ccc1C1COC(c2c(F)cccc2F)=N1 (stereo unspecified)
inactive: [1] | [3] | [5] | [8] | [14] | [15] | [16] | [17]
active: [2] 18.6 µM | [4] 29.5 µM | [10] 23.4 µM | [11] 37.1 µM

CC1(C)CN=C(NN=C(/C=C/c2ccc(C(F)(F)F)cc2)/C=C/c2ccc(C(F)(F)F)cc2)NC1
active: [1] 30.6 µM | [2] 19.3 µM | [4] 19.3 µM | [8] 43.3 µM | [11] 38.6 µM | [12] 21.7 µM | [13] 38.9 µM | [14] 34.7 µM | [18] 12.2 µM
inactive: [3] | [5] | [6]

CC1CCC(C(C)C)C(OC(=O)c2ccccc2N)C1 (stereo unspecified)
active: [19] 8.51 µM | [2] 30.2 µM | [4] 60.3 µM | [11] 60.3 µM | [12] 53.7 µM
inactive: [1] | [5] | [6] | [15] | [16] | [17]

C[C@@H]1O[C@@H](O[C@H]2C[C@@H](O)[C@]3(CO)[C@H]4[C@H](O)C[C@]5(C)[C@@H](C6=CC(=O)OC6)CC[C@]5(O)[C@@H]4CC[C@]3(O)C2)[C@H](O)[C@H](O)[C@H]1O
inactive: [1] | [5] | [8] | [9] | [16] | [17]
active: [2] 81.9 nM and 94.4 nM | [3] 366 nM and 168 nM | [4] 46.1 nM and 75 nM | [11] 81.9 nM and 150 nM | [12] 116 nM and 168 nM

N#CCCSCCC#N
inactive: [19] | [1] | [4] | [5] | [6] | [7] | [8] | [9] | [10] | [13] | [14] | [15] | [16] | [17] | [18]

SCc1ccco1
inactive: [1] | [2] | [3] | [4] | [5] | [6] | [8] | [9] | [10] | [11] | [12] | [13] | [14] | [15] | [16] | [17] | [18]
